Bioassay records (PubChem BioAssay)
Shiga inhibitor = A qHTS for Small Molecule Inhibitors of Shiga Toxin. hit rate 9.2% among 290,000. inhibition, % at 38.7 µM. AID 2315, 2010. Vero cells, Shiga toxin protein synthesis inhibition reporter; in the data active = inhibition mostly above about 28%, no sharp cut-off; inactive = mostly below about 43%; note: 0% is about no effect
LmPK inh = qHTS Assay for Inhibitors of Leishmania Mexicana Pyruvate Kinase (LmPK). Q27686. purified LmPK, Kinase-Glo ATP luminescence, 1 h. Potency, µM (doses to about 57.5 µM), for inactives: at the top dose activity change, negative = inhibition, usual class: inhibitors. hit rate 0.37% among 290,000. AID 1721, 2009; note: potency is the fitted concentration of half-maximal effect; % is set by controls: 0 for no effect and ±100 for the full control effect
Target sequence (Q27686 whole entry, looked up): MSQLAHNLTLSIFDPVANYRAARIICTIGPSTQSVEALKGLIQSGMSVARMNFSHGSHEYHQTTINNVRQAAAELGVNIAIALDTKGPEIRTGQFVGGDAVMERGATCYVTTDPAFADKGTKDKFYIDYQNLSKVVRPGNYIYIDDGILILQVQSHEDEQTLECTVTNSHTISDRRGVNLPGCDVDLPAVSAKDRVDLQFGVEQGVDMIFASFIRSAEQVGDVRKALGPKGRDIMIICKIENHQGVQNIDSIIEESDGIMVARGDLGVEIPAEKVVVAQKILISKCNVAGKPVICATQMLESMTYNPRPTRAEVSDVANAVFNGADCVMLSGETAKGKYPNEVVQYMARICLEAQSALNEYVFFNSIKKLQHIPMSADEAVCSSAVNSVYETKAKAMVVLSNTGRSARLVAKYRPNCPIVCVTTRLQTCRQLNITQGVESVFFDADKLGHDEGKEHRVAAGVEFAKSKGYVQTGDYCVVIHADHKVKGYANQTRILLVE
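ATP generated from ADP (0.1 mM) and PEP (0.5 mM) by 0.1 nM LmPK over 1 h at room temperature (pH 7.2 imidazole buffer) was detected by coupled luciferase luminescence. Values were normalized to uninhibited and no-enzyme wells.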
RE007 growth inh = qHTS Assay for Inhibitors of the HIV-1 protein Vpr | hit rate 0.21% among 360,000 | S. pombe RE007 Vpr strain, BacTiter-Glo ATP luminescence, 24 h | Potency, µM (doses to about 92.2 µM), for the others: at the highest dose activity change, negative = less growth, most hits filed as inhibitors; active = well fitted falling curve with a large enough effect; inconclusive = small, poorly fitted or top-dose-only effect; inactive = no such curve, though single readings can be large or run the other way; note: potency is the fitted concentration of half-maximal effect; % is set by controls: 0 for no effect and ±100 for the full control effect; nearly all actives have a fitted effect of over 50% in size
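Fission yeast RE007 carrying one integrated HIV-1 vpr copy, seeded at OD 0.01 in PMG+AL medium with 23 nL pinned compound. Grown 24 h at 30 degrees; viability read by BacTiter-Glo luminescence after 5 min.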
Cycloheximide cs = Cycloheximide Counterscreen for Small Molecule Inhibitors of Shiga Toxin; hit rate 12% among 300,000; cell reporter, cycloheximide protein synthesis inhibition counterscreen; max response, %; in the data active = max response mostly above about 13%, no sharp cut-off; inactive = mostly below about 14%; note: read at 38.3 µM for the half of the compounds with a filed dose; 0% is about no effect
Giardia FBPA inh = qHTS Assay for Inhibitors of Fructose-1,6-bisphosphate Aldolase from Giardia Lamblia. A8B2U2. purified Giardia FBPA. Potency, µM (series often up to 59.6 µM), for the others: at the highest dose activity, negative = inhibition, actives largely listed as inhibitors. hit rate 0.71% among 290,000; note: potency is the fitted concentration of half-maximal effect; % is set by controls: 0 for no effect and ±100 for the full control effect; nearly all actives have a fitted effect of over 55% in size
Target sequence (A8B2U2 whole entry, looked up): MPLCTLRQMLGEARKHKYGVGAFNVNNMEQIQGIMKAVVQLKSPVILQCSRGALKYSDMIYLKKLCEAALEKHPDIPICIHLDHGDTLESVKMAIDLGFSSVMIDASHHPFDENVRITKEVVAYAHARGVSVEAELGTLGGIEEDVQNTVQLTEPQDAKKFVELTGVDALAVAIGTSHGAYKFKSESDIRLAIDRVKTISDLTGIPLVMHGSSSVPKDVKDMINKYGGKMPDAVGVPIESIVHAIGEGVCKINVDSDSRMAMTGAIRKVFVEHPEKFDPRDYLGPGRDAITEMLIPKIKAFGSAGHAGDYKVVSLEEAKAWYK
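Giardia FBPA (40 nM reagent) was preincubated 10 min at RT with compound (up to 57.5 uM final), then substrate plus GAPDH/TPI/NAD/arsenate coupling system with diaphorase/resazurin was added; resorufin fluorescence (525/598 nm) was read after 20 min.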
TbPYK inhibitor = qHTS of Trypanosoma Brucei Inhibitors. TbPYK enzyme, Kinase-Glo Plus ATP luminescence, 45 min. hit rate 0.12% among 410,000. Potency, µM (titrated, usually from 76.8 µM), without a hit: at the highest dose activity, negative = inhibition, usual class: inhibitors. pyruvate kinase (Trypanosoma brucei), Q57TT1; note: potency is the fitted concentration of half-maximal effect; % is set by controls: 0 for no effect and ±100 for the full control effect; nearly all actives have a fitted effect of over 50% in size
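In this concentration-response screen, enzyme-free wells defined baseline while DMSO plates tracked drift. Each reaction combined TbPYK, substrate, compound and 130 uM ADP for 45 min at room temperature. Kinase-Glo Plus luminescence gave the signal.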
Starred values were filed as active, the others as inactive; ? = inconclusive; . = no result shown; + = active, no number; [ ] = remark or other dose. The full list was thinned out, with hits kept by preference. Unless noted, calls come from the whole dose curve; as a rule, active = well fitted curve in the direction sought with a large enough effect; inconclusive = small, poorly fitted or top-dose-only effect, or another doubt; inactive = no such curve, though single readings can be large; an effect the other way counts as inactive or inconclusive.

SMILES | Shiga inhibitor | LmPK inh | RE007 growth inh | Cycloheximide cs | Giardia FBPA inh | TbPYK inhibitor
COc1ccc(C(=O)Nc2ccc3c(c2)OCCO3)cc1 | 8.5 | 25.1µM* | 8.9% | 15.1* | -22.4% | -18.8%
O=C(CCSc1ccc(Cl)cc1)N1CCCCCC1 | 61.5* | -1.1% | ? | 20.6* | 3.0% | -1.3%
O=C(Nc1ccc2c(c1)nc1n2CCOC1)C1CCCCC1 | 80.9* | -5.5% | 4.9% | 28.9* | -5.2% | -0.9%
CC(=O)c1cccc(NC(=S)NC(=O)CC(C)(C)C)c1 | 29.7 | 1.7% | 5.0% | 20.2* | 0.6% | 1.3%
O=C(Nc1ccc(Cl)cc1Cl)C1=Cc2ccccc2OC1 | 67.6* | -1.4% | -11.9% | 53.5* | 0.4% | 0.2%
NC(=S)NN=C1CCCCCCCCCC1 | . | . | -9.6% | . | . | -4.5%
Cc1ccc2[nH]c3c(c2c1)CN(C(=O)CN1CCCc2ccccc21)CC3 | 68.9* | -2.8% | -2.6% | 19.4* | 1.6% | 2.9%
Fc1ccc(-c2c[nH]c(=S)n2Cc2ccccc2)cc1 | -2.5 | 3.55µM* | 25.0% | -3.1 | -2.7% | ?
Cc1cc(NC(=O)OC(C)(C)C)c(-n2nnnc2C(C(=O)c2ccccc2)N2CCOCC2)cc1C (stereo unspecified) | . | . | -16.1% | . | . | .
COc1ccc(/C=C/C(=O)Nc2ccccc2)cc1S(=O)(=O)N1CCOCC1 | 16.6 | 2.8% | 1.5% | 10.7* | -3.7% | -6.5%
Cc1ccc(C2(C)NC(=O)N(CC(=O)Nc3ccc(-c4nc5ccc(C)cc5s4)cc3)C2=O)cc1 (stereo unspecified) | 85.2* | 2.7% | -4.6% | 54.4* | -1.9% | 0.7%
COc1cc(CNC23CC4CC(CC(C4)C2)C3)ccc1OCc1ccccc1 | 11.4 | 1.5% | 5.0% | -1.8 | -0.4% | -1.8%
COc1ccc(C(=O)Nc2ccccc2C(=O)NCc2ccco2)cc1OC | -2.6 | 12.8% | -2.9% | -1.5 | -1.3% | -4.6%
CC(=O)N1CCCN(C(=O)c2ccc3nc(Cc4ccccc4F)oc3c2)CC1 | 23.3 | -8.8% | ? | 14.4* | . | 0.2%
O=C(NCCCCCNC(=O)c1cccnc1)c1cccnc1 | -24.1 | 4.1% | -0.3% | -3.8 | 0.8% | 3.4%
CCC(C)NC(=O)c1cc2cc3ccc(OC)cc3nc2s1 (stereo unspecified) | 88.4* | -22.8% | -5.3% | 57.3* | -18.8% | -2.2%
O=C(NNC(=O)c1ccc(Cl)cc1Cl)c1csc(-c2cccnc2)n1 | 22.2 | 3.9% | -4.8% | 19.4* | -0.5% | 1.4%
COc1ccc(C(OCC2CO2)c2ccc(OC)cc2)cc1 (stereo unspecified) | -16.2 | 4.1% | . | -3.2 | 2.9% | .
CCCCC[C@H](O)/C=C/C1=C(C/C=C\CCCC(=O)O)C(=O)CC1 | . | . | . | . | 3.5% | .
COc1ccc(-c2sc3ccccc3c2-c2ccc(O)cc2)cc1 | . | . | -49.8% | . | . | 2.8%
COc1ccc(NC(=O)c2cccc(N3CCCS3(=O)=O)c2)c(OC)c1 | . | . | . | . | . | -1.6%
CS/C(N)=N/N=C/c1ccc2c(c1)OCO2 | 71.0* | ? | -19.9% | 25.1* | 3.2% | -12.1%
O=C(Nc1ccc2ccccc2n1)c1ccccc1Br | 131.2* | -15.8% | -23.8% | 41.1* | -12.1% | -4.8%
CN(C)c1nnc(-c2ccc(Cl)cc2)o1 | 48.7* | -4.3% | 4.4% | 39.0* | 1.8% | 3.3%
O=C(NCC(=O)N1CCCC1)NN=Cc1ccccc1O | . | . | -2.8%[18.4 µM] | . | . | -2.2%
SMILES | Shiga inhibitor | LmPK inh | RE007 growth inh | Cycloheximide cs | Giardia FBPA inh | TbPYK inhibitor
O=C(CSc1nccn1Cc1ccco1)Nc1ccccc1 | 41.1* | -2.2% | -3.1% | 31.8* | . | 8.8%
c1ccc(Oc2ncnc3ccccc23)cc1 | . | . | -25.9% | . | . | -0.1%
Cc1cccc(C(=O)NNC(=O)c2ccc(Cl)cc2)c1O | 79.0* | 3.3% | -5.5% | 30.4* | ? | 4.6%
O=C(CSc1nnc(Nc2ccccc2)s1)Nc1ccc(S(=O)(=O)N2CCOCC2)cc1 | -3.6 | 3.3% | 16.2% | 6.8 | -2.0% | -9.5%
CCOc1ccc(NC(=O)NC2(C(=O)NCc3ccco3)CCCCC2)cc1 | -7.4 | 6.5% | 1.1% | -0.4 | 0.7% | -1.6%
CCOC(=O)C1(C)CCCN(C(=O)c2ccc(OC)c(OC)c2)C1 (stereo unspecified) | . | . | 10.4% | . | . | 0.4%
CC1CCCN(C(=O)Cn2nnc(-c3ccc(F)cc3)n2)C1 (stereo unspecified) | -5.0 | 1.9% | -10.0% | 12.9 | 0.6% | 4.0%
C=C1CCC(O)C/C1=C\C=C1/CCCC2(C)C1CCC2C(C)CCCC(C)C (stereo unspecified) | . | . | . | . | -3.7% | .
CCCCC1CCC(c2nc(-c3ccccn3)no2)CC1 (stereo unspecified) | 177.9* | -9.7% | ? | 56.5* | 4.5% | 2.4%
O=C(/C=C/Nc1cccc([N+](=O)[O-])c1)c1cccs1 | 88.6* | 1.2% | -3.5%[3.69 µM] | 32.3* | -10.4% | .
CCCc1c(C(=O)Nc2ccc(F)cc2F)cnn1-c1ccccc1 | 12.4 | 1.7% | -6.5% | 16.9* | -5.7% | 2.8%
c1csc(CNc2ncncc2-c2ccoc2)c1 | . | . | . | . | -7.9% | .
Cc1cccc(-c2noc(CCCC(=O)N3CCOCC3)n2)c1 | 11.3 | 3.2% | -10.4% | 11.4* | 6.0% | 3.6%
O=C1NC(=O)C(=Cc2ccc(Sc3ccccc3)o2)C(=O)N1 | 34.4 | ? | -0.2% | 20.1* | -18.8% | 39.8µM*
CN1C(C(=O)Nc2ccc(F)cc2F)=CC(c2ccc3c(c2)OCO3)=NS1(=O)=O | . | . | . | . | . | 0.0%
CCc1ccccc1NC(=O)Cn1nnc(-c2nc(-c3ccncc3)no2)c1N | . | . | . | . | . | -6.0%
O=C(CCCCCN1C(=O)CCC1=O)Nc1ccc2c(c1)OCO2 | 17.5 | 6.2% | 6.0% | 8.6 | -0.1% | -2.8%
O=C(Nc1ccccc1)OCCc1ccccn1 | . | . | -7.7% | . | . | 2.0%
COc1cccc(NC(=O)c2cc3ccccc3oc2=O)c1 | . | -8.8% | -8.6% | 42.5* | 10.0% | -20.2%
Cc1ccc(CNC(=O)CN(C)C2=NS(=O)(=O)c3ccccc32)cc1 | . | . | 8.0% | . | . | -1.3%
O=C(Nc1ccc([N+](=O)[O-])cc1)N1CCCCC1 | 49.9 | -3.4% | -4.8% | 23.8 | 2.3% | -1.9%
NC1=NC(=O)/C(=C/c2cn(Cc3ccccc3)c3ccccc23)S1 | 62.4* | 3.8% | 0.9% | 23.8* | -28.5% | ?
C=CCNc1cc(F)ccc1S(=O)(=O)NCC=C | . | . | -10.7% | . | . | -2.9%
COc1cc2oc(-c3ccc(O)cc3)cc(=O)c2c(O)c1OC | 24.7 | 3.6% | -5.5% | 10.1* | -11.4% | -2.6%
NS(=O)(=O)c1ccc(CCNC(=O)c2ccco2)cc1 | -5.5 | -3.3% | -9.9% | 7.7 | 2.3% | -0.9%
